Measurements as given in PubChem BioAssay (NCATS).
Values without a mark were called inactive. Results filed as inconclusive are left out. Entries that show only a call come without a potency. The source made the active and inactive calls. Unless noted, the call rests on the fitted dose curve; in most records, active means well fitted curve in the direction sought with a large enough effect; inconclusive means small, poorly fitted or top-dose-only effect, or another doubt; inactive means no such curve, though single readings can be large; an effect the other way counts as inactive or inconclusive.

How the values were obtained:
[1] = target: Voltage-gated inwardly rectifying potassium channel KCNH2 (Homo sapiens) (UniProt Q12809); test: qHTS Assay for Small Molecule Inhibitors of the Human hERG Channel Activity (AID 588834);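 further: lower thallium flux fluorescence means stronger hERG block; nearly all actives have a fitted effect of over 50% in size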; further: potency means the concentration at half of the fitted maximal effect
Method in brief: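 Homogeneous FluxOR thallium flux assay using hERG-expressing U2OS cells (BacMam). Compound treatment about 10 minutes preceded stimulation; reduced fluorescence taken as channel block.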

[2] = target: Glutaminase kidney isoform, mitochondrial (Homo sapiens) (UniProt O94925); test: qHTS for Inhibitors of Glutaminase (GLS): LOPAC Validation (AID 624146); further: nearly all actives have a fitted effect of over 60% in size; further: potency means the concentration at half of the fitted maximal effect
Method in brief: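 hKGA in 45 mM KH2PO4 pH 8.2, 0.02% Tween-20 with pin-transferred compounds; 1 mM L-glutamine (stock) plus glutamate oxidase/HRP/Amplex Red coupling added. Fluorescence read initially and after 30 min at RT.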

[3] = qHTS of Trypanosoma Brucei Inhibitors: LOPAC Validation (AID 624147)
Method in brief: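 Luminescence from Kinase-Glo Plus, added after a 45-minute room-temperature reaction, served as the end-point read-out. The enzyme and substrate were preincubated with compound before ADP (130 uM final) initiated turnover. Concentration-effect curves came from normalized qHTS data.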

[4] = target: Glucagon-like peptide 1 receptor (Homo sapiens) (UniProt P43220); test: qHTS of GLP-1 Receptor Agonists: LOPAC Validation (AID 624148);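 further: higher luminescence signal means agonism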
Method in brief: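 HEK293 cells stably co-expressing GLP-1R and a cAMP-responsive luciferase reporter, plated 12 hours before compound, then incubated 4-6 hr at 37 deg C. Luminescence read 12 min after detection reagent.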

[5] = qHTS of Nrf2 Activators: LOPAC Validation (AID 624149)
Method in brief: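 AREc32_Fluc cells, 1000/well, OPTI-MEM + 5% FBS, o/n 37 deg C 5% CO2; compound pin-transfer, 24 hr 37 deg C; Steady-Glo 30 min RT, luminescence read.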

[6] = HTS Assay for Allosteric Antagonists of the Human D2 Dopamine Receptor: Hit Validation in HTRF (AID 624455)
Method in brief: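 HTRF read-out; cells stably expressing D1 receptor; hits scored for inhibition of D1-mediated response. Primary screen: calcium flux, force-coupled inducible Hek293 Trex D2 line, antagonism vs EC80 dopamine.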

[7] = qHTS assay for small molecule activators of the nuclear factor-kappa B (NF-kB) signaling pathway (AID 651749; active means well fitted activation curve with a large enough effect in the signal ratio; the % refers to the signal ratio; further: series mostly up to about 77 µM); settings: NF-kB-bla ME-180 cells, beta-lactamase FRET ratio, 16 h; stronger effect = higher value
Method in brief: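 NF-kB-bla ME-180 cells, 2,000/well; 23 nL compound or DMSO pinned; 16 hr, 37C/5% CO2; beta-lactamase FRET read-out.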

[8] = qHTS assay for environmental chemicals that activate the Aryl hydrocarbon Receptor (AhR) signaling pathway (AID 651777); settings: 1A2-DRE human hepatoma cells, luciferase, 24 h; stronger effect = higher value; further: nearly all actives have a fitted effect of over 15% in size
Method in brief: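 Luminescence read-out: One-Glo added for 30 min at RT after 24 hr compound treatment (37 C, 5% CO2) of human hepatoma cells expressing a DRE/CYP1A2 promoter–luciferase reporter; increased signal indicates AhR activation.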

[9] = target: Peroxisome proliferator-activated receptor alpha (Homo sapiens) (UniProt Q07869); test: qHTS assay for small molecule agonists of the peroxisome proliferator-activated receptor alpha (PPARalpha) signaling pathway (AID 651778); settings: PathHunter PPARalpha complementation, chemiluminescence, 6 h; max response: stronger effect = higher value
Method in brief: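 Enzyme-fragment complementation assay in which ligand-bound PPARalpha translocates and forms an active enzyme that generates chemiluminescence. Cells were plated overnight, exposed to compound for 6 hr at 37 C, and then given detection reagent for 60 min at room temperature.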

Voltage-gated inwardly rectifying potassium channel KCNH2 (Homo sapiens), sequence (Q12809 whole entry, looked up): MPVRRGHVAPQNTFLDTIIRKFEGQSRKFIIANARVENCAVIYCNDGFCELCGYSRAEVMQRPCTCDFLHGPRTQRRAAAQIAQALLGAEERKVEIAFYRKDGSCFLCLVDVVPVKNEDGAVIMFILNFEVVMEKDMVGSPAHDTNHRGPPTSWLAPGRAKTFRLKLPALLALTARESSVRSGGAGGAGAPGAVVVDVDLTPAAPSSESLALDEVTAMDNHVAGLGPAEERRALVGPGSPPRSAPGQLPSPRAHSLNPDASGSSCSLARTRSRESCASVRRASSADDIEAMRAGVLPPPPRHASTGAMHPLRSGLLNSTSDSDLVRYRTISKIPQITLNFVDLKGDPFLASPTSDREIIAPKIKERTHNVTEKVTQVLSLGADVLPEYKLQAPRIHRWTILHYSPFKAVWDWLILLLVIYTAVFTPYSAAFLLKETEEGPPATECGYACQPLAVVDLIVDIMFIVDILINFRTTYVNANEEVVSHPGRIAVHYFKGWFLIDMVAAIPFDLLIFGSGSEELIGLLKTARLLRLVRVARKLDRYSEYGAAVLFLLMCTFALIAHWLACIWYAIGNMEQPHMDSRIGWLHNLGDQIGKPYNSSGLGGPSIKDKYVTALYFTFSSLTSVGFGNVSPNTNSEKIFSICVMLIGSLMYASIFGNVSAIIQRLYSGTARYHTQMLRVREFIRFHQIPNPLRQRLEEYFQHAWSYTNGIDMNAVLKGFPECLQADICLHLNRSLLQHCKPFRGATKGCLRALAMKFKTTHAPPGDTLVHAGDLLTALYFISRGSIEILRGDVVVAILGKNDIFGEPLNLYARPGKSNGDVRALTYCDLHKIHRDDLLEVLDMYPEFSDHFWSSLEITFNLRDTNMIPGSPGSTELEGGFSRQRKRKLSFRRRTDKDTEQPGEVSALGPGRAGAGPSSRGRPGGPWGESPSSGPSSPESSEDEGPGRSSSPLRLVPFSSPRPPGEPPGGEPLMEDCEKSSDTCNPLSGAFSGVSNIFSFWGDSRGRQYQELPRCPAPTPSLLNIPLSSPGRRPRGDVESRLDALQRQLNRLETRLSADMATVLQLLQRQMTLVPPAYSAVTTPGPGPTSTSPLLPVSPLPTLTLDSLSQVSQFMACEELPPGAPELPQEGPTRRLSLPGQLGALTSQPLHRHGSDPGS
Glutaminase kidney isoform, mitochondrial (Homo sapiens), sequence (O94925 whole entry, looked up, canonical isoform): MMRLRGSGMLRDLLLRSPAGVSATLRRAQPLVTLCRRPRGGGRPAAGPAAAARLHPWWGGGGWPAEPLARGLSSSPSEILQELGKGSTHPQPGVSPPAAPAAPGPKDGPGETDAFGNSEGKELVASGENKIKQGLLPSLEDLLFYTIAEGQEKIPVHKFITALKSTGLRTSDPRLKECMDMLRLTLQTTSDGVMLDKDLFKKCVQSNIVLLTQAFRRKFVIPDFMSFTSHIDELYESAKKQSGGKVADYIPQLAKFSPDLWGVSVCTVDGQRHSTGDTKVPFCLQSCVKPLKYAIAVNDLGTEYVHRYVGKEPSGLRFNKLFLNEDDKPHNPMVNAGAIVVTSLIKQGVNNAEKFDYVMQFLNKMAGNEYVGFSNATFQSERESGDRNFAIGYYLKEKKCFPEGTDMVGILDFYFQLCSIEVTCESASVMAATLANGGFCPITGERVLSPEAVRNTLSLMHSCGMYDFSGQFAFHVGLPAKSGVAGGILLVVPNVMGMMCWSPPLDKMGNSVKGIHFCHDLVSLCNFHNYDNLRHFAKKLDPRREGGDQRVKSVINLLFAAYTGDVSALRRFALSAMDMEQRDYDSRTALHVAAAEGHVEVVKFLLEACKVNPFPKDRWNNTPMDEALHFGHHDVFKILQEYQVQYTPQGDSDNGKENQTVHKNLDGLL
Glucagon-like peptide 1 receptor (Homo sapiens), sequence (P43220 whole entry, looked up): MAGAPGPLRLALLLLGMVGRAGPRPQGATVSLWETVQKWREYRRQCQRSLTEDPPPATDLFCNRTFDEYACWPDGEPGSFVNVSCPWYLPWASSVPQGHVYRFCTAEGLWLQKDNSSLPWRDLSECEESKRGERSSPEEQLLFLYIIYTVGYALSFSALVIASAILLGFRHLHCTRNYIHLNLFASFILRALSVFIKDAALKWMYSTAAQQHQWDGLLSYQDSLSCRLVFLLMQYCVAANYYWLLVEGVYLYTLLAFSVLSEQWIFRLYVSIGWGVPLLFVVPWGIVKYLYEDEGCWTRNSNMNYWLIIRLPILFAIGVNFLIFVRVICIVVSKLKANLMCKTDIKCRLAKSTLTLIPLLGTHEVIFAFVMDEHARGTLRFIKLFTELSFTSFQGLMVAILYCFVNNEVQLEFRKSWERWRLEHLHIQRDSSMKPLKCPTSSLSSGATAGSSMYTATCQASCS
Peroxisome proliferator-activated receptor alpha (Homo sapiens), sequence (Q07869 whole entry, looked up, the tested form may be a part): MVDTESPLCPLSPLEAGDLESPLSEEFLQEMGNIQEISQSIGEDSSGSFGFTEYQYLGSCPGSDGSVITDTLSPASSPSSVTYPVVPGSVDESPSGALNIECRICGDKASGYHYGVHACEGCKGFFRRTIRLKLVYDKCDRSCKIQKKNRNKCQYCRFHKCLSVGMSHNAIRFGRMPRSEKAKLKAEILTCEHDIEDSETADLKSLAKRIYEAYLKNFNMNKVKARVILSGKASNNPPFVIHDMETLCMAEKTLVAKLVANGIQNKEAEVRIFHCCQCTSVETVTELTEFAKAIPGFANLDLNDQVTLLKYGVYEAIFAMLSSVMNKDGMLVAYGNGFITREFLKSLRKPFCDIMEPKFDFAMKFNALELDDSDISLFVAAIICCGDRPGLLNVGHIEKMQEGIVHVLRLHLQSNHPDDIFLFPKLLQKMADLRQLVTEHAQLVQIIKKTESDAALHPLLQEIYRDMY

Compound | Potency [1] | Potency [2] | Potency [3] | Potency [4] | Potency [5] | Potency [6] | activation [7] | activation [8] | max response [9]
COc1ccc2c(c1)CCC1C2CC[C@@]2(C)C1CC[C@@H]2NCCCCCCN1C(=O)C=CC1=O (some centres not stated) | inactive | inactive | inactive | inactive | inactive | inactive | – | – | –
O=[N+]([O-])c1cccc2c(Br)[nH]nc12 | inactive | inactive | inactive | inactive | inactive | inactive | – | – | –
COc1ccccc1N1CCN(CCN(C(=O)c2ccc(F)cc2)c2ccccn2)CC1 | 11.2 µM (active) | inactive | inactive | inactive | inactive | inactive | – | – | –
COC1(C2=NCCN2)COc2ccccc2O1 (configuration not stated) | inactive | inactive | inactive | inactive | inactive | inactive | – | – | –
CCCCCCCCCC(=O)NC(CN1CCOCC1)[C@H](O)c1ccccc1 (some centres not stated) | 12.6 µM (active) | inactive | inactive | inactive | inactive | inactive | – | – | –
NCC(O)(CS(=O)(=O)O)c1ccc(Cl)cc1 (configuration not stated) | inactive | inactive | inactive | inactive | inactive | inactive | – | – | –
CCSC(=N)N | inactive | inactive | inactive | inactive | inactive | inactive | – | – | –
Nc1ccc(CCNc2ncnc3c2ncn3C2OC(CO)C(O)C2O)cc1 (configuration not stated) | inactive | inactive | inactive | inactive | inactive | inactive | – | – | –
O=C(O)Cc1c[nH]c2ccc(O)cc12 | inactive | 1.58 µM (active) | – | inactive | inactive | inactive | – | – | –
CCCN(CCc1ccccc1)C1CCc2c(O)cccc2C1 (configuration not stated) | 0.355 µM (active) | – | inactive | inactive | inactive | – | – | – | –
NC1CCN(O)C1=O (configuration not stated) | inactive | – | inactive | inactive | inactive | inactive | – | – | –
Oc1ccc(Cn2cc[nH]c2=S)cc1 | inactive | inactive | – | inactive | inactive | inactive | – | – | –
CCCc1c(-c2ccc(O)cc2)nn(-c2ccc(O)cc2)c1-c1ccc(O)cc1 | inactive | inactive | inactive | inactive | – | inactive | -3.76% | -1.12% | -1.98%
CCN(CC)CCOC(=O)c1cc(Cl)c(N)cc1OC | inactive | inactive | inactive | – | inactive | inactive | – | – | –
O=c1[nH]c(=O)c2nc3ccccc3nc2[nH]1 | inactive | inactive | inactive | inactive | – | inactive | – | – | –
NC/C=C\C(=O)O | inactive | – | inactive | inactive | inactive | inactive | – | – | –

Compound | Potency [1] | Potency [2] | Potency [3] | Potency [4] | Potency [5] | Potency [6] | activation [7] | activation [8] | max response [9]
CCn1c(=O)[nH]c2cc(Cl)c(Cl)cc21 | inactive | inactive | inactive | – | inactive | inactive | – | – | –
CCCCC[C@H](CC(=O)NO)C(=O)N[C@H](C(=O)N1CCC[C@H]1CO)C(C)C | inactive | – | inactive | inactive | inactive | inactive | – | – | –
C=CCN1CCc2c(cc(O)c(O)c2Br)[C@@H](c2ccccc2)C1 | 7.08 µM (active) | – | inactive | inactive | inactive | – | – | – | –
N=C(N)c1ccc(N)cc1 | inactive | inactive | inactive | inactive | – | inactive | – | – | –
NCCCCN=C(N)N | inactive | inactive | inactive | inactive | – | inactive | – | – | –
O=C(O)c1ccccc1Nc1cccc(OCc2ccc3ccccc3n2)c1 | inactive | – | inactive | inactive | inactive | – | – | – | –
Oc1cc2c(cc1O)C(c1ccccc1)CNCC2 (configuration not stated) | 8.91 µM (active) | 0.631 µM (active) | – | inactive | inactive | – | – | – | –
CC#CCOC(=O)c1c(C)nc2sc3c(c2c1N)CCC(O)C3 (configuration not stated) | inactive | inactive | inactive | inactive | – | inactive | – | – | –
N#C/C(=C\c1ccc(O)c(O)c1)C(=O)NCCc1ccccc1 | 3.98 µM (active) | 1.12 µM (active) | inactive | inactive | – | inactive | – | – | –
CN(C)C(=O)/N=N/C(=O)N(C)C | inactive | inactive | – | inactive | inactive | inactive | – | – | –
NC1(C(=O)O)CCc2cc(C(=O)O)ccc21 (configuration not stated) | inactive | inactive | inactive | inactive | – | inactive | – | – | –
COC(=O)C(N)Cc1ccc(Cl)cc1 (configuration not stated) | inactive | inactive | inactive | inactive | – | inactive | – | – | –
Clc1nccc2c1ccc1ccccc12 | inactive | inactive | inactive | inactive | – | inactive | – | – | –
CNc1ncnc2c1ncn2[C@H]1C[C@H](OP(=O)(O)O)[C@@H](COP(=O)(O)O)O1 | inactive | inactive | inactive | inactive | – | inactive | – | – | –
COc1ccc(NC(=O)c2ccc(-c3ccc(-c4noc(C)n4)cc3C)cc2)cc1N1CCN(C)CC1 | 3.55 µM (active) | inactive | inactive | inactive | – | inactive | – | – | –
